# According to PubChem BioAssay AID540336 (Broad Institute, 2011):
# Among all 330,000 compounds or so, about 520 (0.16%) were called active. The full list was thinned out, with actives kept by preference. Values without a mark were called inactive.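 The calls were made as follows: active = inhibition of at least 50% in every replicate; inconclusive = best replicate reaches 50% inhibition but some replicates fall short; inactive = the rest.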
# Target: Histone acetyltransferase RTT109 (Candida albicans (strain SC5314 / ATCC MYA-2876)) (UniProt Q5AAJ8)
# Assay: inhibitors of C. albicans Rtt109/Vps75 HAT, primary screen, biochemical, ThioGlo CoA-SH fluorescence, plate reader (AID 540336)
# Conditions: purified Rtt109/Vps75, ThioGlo CoA-SH fluorescence, 4 h; at 34.9 µM; active compounds read high
# Chain of Histone acetyltransferase RTT109 (Candida albicans (strain SC5314 / ATCC MYA-2876)) (Q5AAJ8 whole entry, looked up): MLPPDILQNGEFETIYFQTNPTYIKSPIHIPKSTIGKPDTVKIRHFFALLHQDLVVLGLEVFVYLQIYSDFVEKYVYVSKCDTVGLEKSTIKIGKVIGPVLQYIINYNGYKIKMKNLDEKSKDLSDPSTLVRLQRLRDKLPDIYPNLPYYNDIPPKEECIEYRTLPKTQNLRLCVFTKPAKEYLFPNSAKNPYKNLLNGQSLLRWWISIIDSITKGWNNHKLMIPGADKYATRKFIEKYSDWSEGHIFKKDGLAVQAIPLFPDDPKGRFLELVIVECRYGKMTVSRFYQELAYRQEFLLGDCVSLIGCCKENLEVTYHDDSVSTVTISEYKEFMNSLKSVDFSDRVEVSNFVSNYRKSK
row,Compound,inhibition
1,COC1C(O)C(C)OC(OC2CCC3(C=O)C(CCC4C3CCC3(C)C(C5=CC(=O)OC5)CCC43O)C2)C1O (stereo not given),9.01%
2,CCCCCCCCCCCCn1ccc(=N)cc1,64.2% (active)
3,O=C(c1ccccc1)C(O)(CN1CCCCC1)c1ccccc1 (stereo not given),-0.455%
4,CCC(C)(O)C(=O)OC1C(=O)OC2CC3C(C)=CC(=O)C(O)C3(C)C3C4(O)OCC23C1C(C)C4O (stereo not given),11.1%
5,CC(=O)OC1C2(CC3N4C(=O)C5(CO)SSC4(CC31O)C(=O)N5C)OC(C)C(C)(C)C2=O (stereo not given),-1.66%
